Measurements: PubChem BioAssay
For some assays here: Entries with a potency or affinity are not part of this list. Calls of active or inactive are those of the source. Unless noted, the rule behind the calls is not given here.

Key:
[1] = antimalarial activity against Dd2 strain (AID 2302;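 active = growth inhibition above 50% at the single 2 µM test dose, taken to imply half-maximal potency below 2 µM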;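 note: 0% = DMSO untreated growth and 100% = chloroquine plus artemisinin killed control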); details: P. falciparum Dd2 in RBCs, LDH growth readout, 72 h; at 2 µM; active compounds read high
[2] = target: L-lactate dehydrogenase (Plasmodium falciparum (isolate CDC / Honduras)) (UniProt Q27743); test: PfLDH activity inhibition – cell lysate, 3D7 strain, counter-screen for P. falciparum growth inhibition project (AID 2304);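 note: 0% = vehicle and 100% = reference inhibitor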; details: P. falciparum 3D7 crude extract, LDH APAD/NBT absorbance; at 2 µM; active compounds read high
Chain of L-lactate dehydrogenase (Plasmodium falciparum (isolate CDC / Honduras)) (Q27743 whole entry, looked up): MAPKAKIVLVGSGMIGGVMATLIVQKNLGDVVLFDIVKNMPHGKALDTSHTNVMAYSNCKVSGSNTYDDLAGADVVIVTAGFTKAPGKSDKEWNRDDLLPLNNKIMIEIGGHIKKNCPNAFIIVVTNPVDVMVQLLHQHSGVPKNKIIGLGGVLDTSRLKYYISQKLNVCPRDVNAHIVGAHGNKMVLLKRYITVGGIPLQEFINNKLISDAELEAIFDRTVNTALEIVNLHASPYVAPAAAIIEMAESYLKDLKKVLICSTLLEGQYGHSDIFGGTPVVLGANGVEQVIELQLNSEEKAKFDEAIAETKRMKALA

[3] = inhibition of 3D7 malaria parasite growth – strain 3D7 (AID 2306);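 note: 0% = DMSO wells and 100% = chloroquine plus artemisinin control wells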; details: P. falciparum 3D7 erythrocytic growth, LDH absorbance, 72 h; at 2 µM; active compounds read high
[4] = target: Calcium-dependent protein kinase 1 (Plasmodium falciparum (isolate 3D7)) (UniProt P62344); test: PfCDPK1 kinase inhibitors, biochemical, TCAMS library (AID 1159585; cut-off not given, nearly all actives have IC50 up to about 0.98 µM;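 note: inhibitors leave more ATP so luminescence rises with inhibition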); details: recombinant PfCDPK1, Kinase-Glo ATP depletion luminescence
Chain of Calcium-dependent protein kinase 1 (Plasmodium falciparum (isolate 3D7)) (P62344 whole entry, looked up): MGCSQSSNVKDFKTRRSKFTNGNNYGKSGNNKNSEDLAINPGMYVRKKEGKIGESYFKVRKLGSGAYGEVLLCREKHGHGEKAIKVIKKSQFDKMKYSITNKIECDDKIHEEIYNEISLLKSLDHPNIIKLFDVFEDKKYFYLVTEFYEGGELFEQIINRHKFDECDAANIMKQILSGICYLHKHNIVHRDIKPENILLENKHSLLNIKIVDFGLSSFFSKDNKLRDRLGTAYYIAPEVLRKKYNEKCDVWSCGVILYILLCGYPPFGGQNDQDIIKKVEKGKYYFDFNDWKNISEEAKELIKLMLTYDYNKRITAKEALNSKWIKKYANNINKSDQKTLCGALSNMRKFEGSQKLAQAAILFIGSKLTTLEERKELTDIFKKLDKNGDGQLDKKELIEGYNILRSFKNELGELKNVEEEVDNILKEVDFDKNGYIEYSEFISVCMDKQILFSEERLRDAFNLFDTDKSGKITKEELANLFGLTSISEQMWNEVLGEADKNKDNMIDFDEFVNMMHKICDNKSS

[5] = target: Plasmodium falciparum protein kinase 6 (PK6, PF3D7_1337100) (UniProt Q8IDW1); test: PfPK6 kinase inhibitors, biochemical, TCAMS library (AID 1159586); details: recombinant PfPK6, Kinase-Glo ATP depletion luminescence
Chain of Plasmodium falciparum protein kinase 6 (PK6, PF3D7_1337100) (Q8IDW1 1-305): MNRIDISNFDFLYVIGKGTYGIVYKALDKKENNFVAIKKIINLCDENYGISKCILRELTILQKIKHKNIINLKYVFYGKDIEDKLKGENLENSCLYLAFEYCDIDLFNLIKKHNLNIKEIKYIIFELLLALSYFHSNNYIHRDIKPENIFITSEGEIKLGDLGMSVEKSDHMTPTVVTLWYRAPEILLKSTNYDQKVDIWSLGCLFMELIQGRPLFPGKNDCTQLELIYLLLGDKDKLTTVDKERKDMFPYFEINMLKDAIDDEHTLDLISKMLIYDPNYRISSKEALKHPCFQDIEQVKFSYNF

[6] = target: Protein kinase 7 (PK7), Plasmodium falciparum 3D7 (PF3D7_0213400) (UniProt Q7YTF7); test: inhibition of Plasmodium PK7 catalytic activity – biochemical, TCAMS antimalarial set, Kinase-Glo luminescence (AID 1159587); details: recombinant PfPK7, Kinase-Glo ATP depletion luminescence
Chain of Protein kinase 7 (PK7), Plasmodium falciparum 3D7 (PF3D7_0213400) (Q7YTF7 1-343): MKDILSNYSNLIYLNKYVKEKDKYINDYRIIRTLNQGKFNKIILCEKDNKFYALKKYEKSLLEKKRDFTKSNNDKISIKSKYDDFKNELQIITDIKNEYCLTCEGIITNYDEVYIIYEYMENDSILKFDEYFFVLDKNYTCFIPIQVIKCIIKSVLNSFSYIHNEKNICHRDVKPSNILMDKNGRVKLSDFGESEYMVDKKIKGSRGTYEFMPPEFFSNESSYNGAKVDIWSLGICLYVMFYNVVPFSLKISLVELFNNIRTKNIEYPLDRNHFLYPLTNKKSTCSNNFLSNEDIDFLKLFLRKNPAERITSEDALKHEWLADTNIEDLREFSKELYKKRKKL

[7] = target: Calcium-dependent protein kinase 4 (Plasmodium falciparum (isolate 3D7)) (UniProt Q8IBS5); test: PfCDPK4 kinase inhibitors, biochemical, TCAMS library (AID 1159588; cut-off not given, nearly all actives have IC50 up to about 0.91 µM); details: recombinant PfCDPK4, Kinase-Glo ATP depletion luminescence
Chain of Calcium-dependent protein kinase 4 (Plasmodium falciparum (isolate 3D7)) (Q8IBS5 whole entry, looked up): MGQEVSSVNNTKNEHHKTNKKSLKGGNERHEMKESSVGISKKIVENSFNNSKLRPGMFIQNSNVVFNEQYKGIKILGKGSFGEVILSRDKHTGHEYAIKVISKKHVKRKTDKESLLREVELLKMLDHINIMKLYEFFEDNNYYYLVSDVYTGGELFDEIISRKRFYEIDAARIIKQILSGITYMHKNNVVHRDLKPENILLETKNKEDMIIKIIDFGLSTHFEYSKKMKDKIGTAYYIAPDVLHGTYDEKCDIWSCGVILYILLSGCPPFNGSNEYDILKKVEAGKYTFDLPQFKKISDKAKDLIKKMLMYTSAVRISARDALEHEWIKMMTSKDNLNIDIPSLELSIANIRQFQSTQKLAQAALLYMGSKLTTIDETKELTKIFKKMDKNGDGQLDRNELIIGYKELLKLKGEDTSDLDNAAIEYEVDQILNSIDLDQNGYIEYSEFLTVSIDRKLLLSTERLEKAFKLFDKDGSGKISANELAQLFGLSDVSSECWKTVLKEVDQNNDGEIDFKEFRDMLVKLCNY

[8] = HepG2 cytotoxicity, primary screen, cytotoxicity control for P. falciparum antimalarial project, cell-based, ATP luminescence (AID 2303;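 active = inhibition above 50%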;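 note: 0% = DMSO wells and 100% = digitonin-killed cells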); details: HepG2 viability, 24-48 h, at 10 µM, active compounds read high

CN1CCN(c2ccc3nc(-c4ccc5nc(-c6ccc([N+](=O)[O-])c(N)c6)[nH]c5c4)[nH]c3c2)CC1
inactive: inhibition [2] -7% | outcome [4] | outcome [5] | outcome [6] | outcome [7]
active: growth inhibition [1] 101% | growth inhibition [3] 100%

CC(C)C(=O)NC(NC(=S)Nc1ccc(Br)cc1)C(Cl)(Cl)Cl (stereo unspecified)
active: growth inhibition [3] 93%
inactive: inhibition [8] -5% | inhibition [2] 3% | outcome [4] | outcome [5] | outcome [6] | outcome [7]

CCCCN(CCCC)CCCN(CCCN(CCCC)CCCC)c1cc(C)nc(Nc2ccc(Cl)cc2)n1
inactive: inhibition [2] 0% | outcome [4] | outcome [5] | outcome [6] | outcome [7]
active: growth inhibition [1] 99% | growth inhibition [3] 101%

COc1cc2c(cc1C(F)(F)F)N(C(=O)Nc1ccc(Br)cn1)CC2
active: growth inhibition [3] 97%
inactive: inhibition [8] 16% | inhibition [2] -3% | outcome [4] | outcome [5] | outcome [6] | outcome [7]

CC(=O)Nc1ccc(OCCCCCOc2ccc(NC(C)=O)cc2Cl)c(Cl)c1
inactive: growth inhibition [1] 0% | inhibition [2] -7% | outcome [4] | outcome [5] | outcome [6] | outcome [7]
active: growth inhibition [3] 93%

Clc1ccc(CNCCCCCCCNCc2ccc(Cl)c(Cl)c2)cc1Cl
active: growth inhibition [3] 99%
inactive: growth inhibition [1] 49% | inhibition [2] -7% | outcome [4] | outcome [5] | outcome [6] | outcome [7]

O=C(NCCCCN1CCC(c2ccc3c(c2OCCCO)CCCC3)CC1)c1ccc(-c2ccc(C(F)(F)F)cc2)c(CO)c1
active: inhibition [8] 66% | growth inhibition [3] 95%
inactive: inhibition [2] 4% | outcome [4] | outcome [5] | outcome [6] | outcome [7]

Nc1nc(Cc2ccc(Cl)cc2)nc(Cc2ccc(Cl)cc2)n1
active: growth inhibition [3] 85%
inactive: growth inhibition [1] -2% | inhibition [2] 2% | outcome [4] | outcome [5] | outcome [6] | outcome [7]

NC(=O)c1sc(-n2cnc3ccc(C(=O)NCCN4CCOCC4)cc32)cc1OCc1ccccc1C(F)(F)F
active: growth inhibition [3] 81%
inactive: inhibition [8] -15% | inhibition [2] 1% | outcome [4] | outcome [5] | outcome [6] | outcome [7]

COc1ccc(NS(=O)(=O)c2ccc(Oc3nc(C)nc4sc5c(c34)CCCC5)cc2)cc1
inactive: inhibition [8] 5% | inhibition [2] -2% | outcome [4] | outcome [5] | outcome [6] | outcome [7]
active: growth inhibition [3] 96%

O=C(NNC(=O)c1ccc(CN2CCC(c3nc4ccccc4[nH]3)CC2)cc1)Nc1ccc(Oc2ccccc2)cc1
active: growth inhibition [3] 86%
inactive: inhibition [8] -2% | inhibition [2] 0% | outcome [4] | outcome [5] | outcome [6] | outcome [7]

COc1cc(Cc2cnc3nc(N)nc(N)c3c2C)cc(OC)c1OC
inactive: inhibition [2] 1% | outcome [4] | outcome [5] | outcome [6] | outcome [7]
active: growth inhibition [1] 98% | growth inhibition [3] 95%

CCNC(=NCc1ccccc1)NCCCCCCNC(=NCc1ccccc1)NCC
active: growth inhibition [1] 95% | growth inhibition [3] 96%
inactive: inhibition [2] -5% | outcome [4] | outcome [5] | outcome [6] | outcome [7]

CC(C)(C)c1cc(Cl)cc(C(=O)Nc2cc([N+](=O)[O-])ccc2Cl)c1O
active: inhibition [8] 79% | growth inhibition [3] 91%
inactive: inhibition [2] 2% | outcome [4] | outcome [5] | outcome [6] | outcome [7]

CC1CCNc2ccc(Cc3cnc(N)nc3N)cc21 (stereo unspecified)
inactive: growth inhibition [1] 0% | inhibition [2] 5% | outcome [4] | outcome [5] | outcome [6] | outcome [7]
active: growth inhibition [3] 82%

Oc1ccc(CNCC2CCN(CC3CCCCC3)CC2)cc1
inactive: inhibition [8] 9% | inhibition [2] -1% | outcome [4] | outcome [5] | outcome [6] | outcome [7]
active: growth inhibition [3] 82%

C[C@H]1CN(Cc2ccc(-c3cccc(CNC(=O)c4cccc(C(=O)c5ccc(Cl)c(Cl)c5)c4)c3)s2)CCN1
active: growth inhibition [3] 99%
inactive: inhibition [8] 3% | inhibition [2] 3% | outcome [4] | outcome [5] | outcome [6] | outcome [7]

CCN(c1ccc(O)c(CN2CCCCC2)c1)c1ccc([N+](=O)[O-])cn1
active: growth inhibition [1] 64% | growth inhibition [3] 94%
inactive: inhibition [2] 2% | outcome [4] | outcome [5] | outcome [6] | outcome [7]

Cc1nc(Cl)c2c(-c3ccccc3)csc2n1
active: growth inhibition [3] 84%
inactive: inhibition [8] -11% | inhibition [2] 1% | outcome [4] | outcome [5] | outcome [6] | outcome [7]

COc1cc(Cc2cnc(N)nc2N)cc(OCCCCNS(=O)(=O)C(F)(F)F)c1OC
active: growth inhibition [3] 84%
inactive: growth inhibition [1] -5% | inhibition [2] 7% | outcome [4] | outcome [5] | outcome [6] | outcome [7]

CC(C)CN1C(=O)C(c2ccc(F)c(F)c2)=C(O)C1c1ccccc1 (stereo unspecified)
inactive: inhibition [8] 0% | inhibition [2] -7% | outcome [4] | outcome [5] | outcome [6] | outcome [7]
active: growth inhibition [3] 94%

O=C(O)CCc1ccc(-c2c[nH]c3ncc(-c4ccc5ncccc5c4)cc23)cc1
active: growth inhibition [3] 88%
inactive: inhibition [8] 30% | inhibition [2] -3% | outcome [4] | outcome [5] | outcome [6] | outcome [7]

Cc1csc2nc(C(C)c3ccc(NC(=O)c4cccs4)cc3)oc(=O)c12 (stereo unspecified)
inactive: inhibition [8] -5% | inhibition [2] -3% | outcome [4] | outcome [5] | outcome [6] | outcome [7]
active: growth inhibition [3] 90%

O=C(O)CCSc1ncnc2nc[nH]c12
inactive: inhibition [8] 7% | inhibition [2] 6% | outcome [4] | outcome [5] | outcome [6] | outcome [7]
active: growth inhibition [3] 103%

CC(=O)Nc1cccc(Nc2c3ccccc3nc3ccccc23)c1
inactive: inhibition [8] 31% | inhibition [2] 5% | outcome [4] | outcome [5] | outcome [6] | outcome [7]
active: growth inhibition [3] 82%

CCN(CC)c1ccc2nc(N)nc(N)c2c1
active: growth inhibition [3] 93%
inactive: growth inhibition [1] -2% | inhibition [2] 2% | outcome [4] | outcome [5] | outcome [6] | outcome [7]

Cc1[nH]c(C)c(-c2ccc(Oc3ccc(S(C)=O)cc3)cc2)c(=O)c1Br (stereo unspecified)
active: growth inhibition [1] 64% | growth inhibition [3] 91%
inactive: inhibition [2] 0% | outcome [4] | outcome [5] | outcome [6] | outcome [7]

CCCOc1ccc(CNCCCCCCNCc2ccc(OCCC)c3ccccc23)c2ccccc12
active: growth inhibition [1] 96% | growth inhibition [3] 101%
inactive: inhibition [2] -2% | outcome [4] | outcome [5] | outcome [6] | outcome [7]

COc1ccc(CCN2CC[C@H](CNc3nc(-c4ccccc4)nc4ccccc34)C2)cc1S(N)(=O)=O
active: inhibition [8] 54% | growth inhibition [3] 85%
inactive: inhibition [2] -4% | outcome [4] | outcome [5] | outcome [6] | outcome [7]

COc1cc(Cc2cnc(N)nc2N)cc(OCCCCCCC(=O)O)c1OC
active: growth inhibition [3] 90%
inactive: growth inhibition [1] 2% | inhibition [2] -4% | outcome [4] | outcome [5] | outcome [6] | outcome [7]

CCN(Cc1cccc2ccccc12)c1ccc2nc(N)nc(N)c2c1
inactive: inhibition [2] 3% | outcome [4] | outcome [5] | outcome [6] | outcome [7]
active: growth inhibition [1] 100% | growth inhibition [3] 100%

O=[N+]([O-])c1ccc(-n2nc(-c3cccnc3)n(Cc3ccco3)c2=S)c(Cl)c1
active: growth inhibition [3] 95%
inactive: inhibition [8] 13% | inhibition [2] -1% | outcome [4] | outcome [5] | outcome [6] | outcome [7]

COc1ccc(N=C(N)Nc2ccccc2)nc1Cc1ccccc1
inactive: inhibition [8] 17% | inhibition [2] -6% | outcome [4] | outcome [5] | outcome [6] | outcome [7]
active: growth inhibition [3] 81%

Cc1ccccc1Oc1ccc(Nc2ccnc(Nc3cccc(C(N)=O)c3)n2)cc1C(F)(F)F
active: growth inhibition [3] 81%
inactive: inhibition [8] 9% | inhibition [2] -1% | outcome [4] | outcome [5] | outcome [6] | outcome [7]

COc1ccc(CNC(=O)Nc2cccc(-c3csc(N=C(N)N)n3)c2)cc1
active: growth inhibition [3] 80%
inactive: inhibition [8] 8% | inhibition [2] 1% | outcome [4] | outcome [5] | outcome [6] | outcome [7]

CC(Sc1n[nH]c(-c2ccccc2Br)n1)C(=O)Nc1ccc(F)cc1 (stereo unspecified)
inactive: inhibition [8] -7% | inhibition [2] 1% | outcome [4] | outcome [5] | outcome [6] | outcome [7]
active: growth inhibition [3] 90%

N=C(N)c1nc2ccccc2s1
inactive: inhibition [8] 1% | inhibition [2] -1% | outcome [4] | outcome [5] | outcome [6] | outcome [7]
active: growth inhibition [3] 87%

Cc1ccc(-c2cnc3[nH]cc(-c4ccc(C(=O)O)c(C)c4)c3c2)cc1C
active: growth inhibition [3] 96%
inactive: inhibition [8] 37% | inhibition [2] 0% | outcome [4] | outcome [5] | outcome [6] | outcome [7]
